Most compounds without a hit are left out; they make up all but 2.3% or so of the library.
Anesthetic bind: binds horse apoferritin like a general anesthetic; apoferritin/1-aminoanthracene competitive binding, fluorescence; Potency, µM (highest dose often 77.5 µM), inactives show at the highest dose activity change, negative = displacement, hits mostly inhibitors; 350,000 tested, 0.074% active; further: potency means the concentration at half of the fitted maximal effect; on the % scale 0 is the no-effect control and ±100 the full control effect; nearly all actives have a fitted effect of over 20% in size
Target sequence (P02791 2-175 limits assumed): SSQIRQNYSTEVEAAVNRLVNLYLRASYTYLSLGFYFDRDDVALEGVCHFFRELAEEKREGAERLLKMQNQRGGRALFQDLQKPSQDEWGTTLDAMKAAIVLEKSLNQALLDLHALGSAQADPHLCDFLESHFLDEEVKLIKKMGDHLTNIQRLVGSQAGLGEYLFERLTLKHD
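Probe: 1-aminoanthracene (50% saturated, PBS). Protein: horse-spleen apoferritin, 10 uM. Incubation: 10 min, room temperature. Detection: 380 nm excitation, 535 nm emission. Analysis: normalized response, four-parameter Hill.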
Nrf2 activator: activates Nrf2 signaling; AREc32 ARE-luciferase reporter (MCF7-derived line), luminescence, 24 h; Potency, µM (series often up to 46.1 µM), inactives show top-dose activation, most hits filed as activators; 410,000 tested, 0.31% active; AID 624171; further: potency means the concentration at half of the fitted maximal effect; % of control where 0% means no effect; nearly all actives have a fitted effect of over 65% in size
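AREc32 cells carrying an ARE-driven firefly luciferase reporter were seeded at 1000 cells/well in OPTI-MEM with 5% FBS, then exposed to compound for 24 hr at 37 deg C. Luminescence was read with Steady-Glo after 30 min at RT.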
A549 viability: kills or reduces viability of A549 cells in Nrf2 counter-screen; A549 ARE-Fluc cells, CellTiter-Fluor viability, 18-24 h; Potency, µM (series often up to 46 µM), without a hit: top-dose activity change, negative = cytotoxicity, usual class: inhibitors; 390,000 tested, 0.16% active; further: potency means the concentration at half of the fitted maximal effect; on the % scale 0 is the no-effect control and ±100 the full control effect
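A549 ARE_Fluc cells in 5% FBS OPTI-MEM were exposed to compounds in concentration-response for 18-24 h at 37 deg C. Viability was read by CellTiter-Fluor fluorescence (Ex 405/Em 525) after 30 min, before the luciferase read.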
Giardia kill: kills Giardia lamblia. Giardia lamblia trophozoite viability. 340,000 tested, 0.15% active. activity change, % at 7.66 µM, hits read low; in the data active means activity change below about -80%; inconclusive means between about -30% and that limit;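 further: parasites exposed to compound for two days anaerobically before the ATP read; on the % scale 0 is the no-effect control and ±100 the full control effect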
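Media and compound were dispensed first, then trophozoites at 100 cells/well; plates sat 48 hrs at 37 deg C without oxygen before ATP luminescence reagent was added and read after 15-30 min at room temperature.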
IDH1 R132H inh: human IDH1 R132H inhibition; O75874; IDH1-R132H enzyme, NADPH consumption, diaphorase/resazurin fluorescence; Potency, µM (top dose mostly 76.6 µM), inactives show top-dose activity change, negative = inhibition, most hits filed as inhibitors; 390,000 tested, 0.093% active; AID 602179; further: potency means the concentration at half of the fitted maximal effect; on the % scale 0 is the no-effect control and ±100 the full control effect; nearly all actives have a fitted effect of over 65% in size
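IDH1-R132H (0.5 ug/mL dispensed) in pH 7.5 Tris buffer was preincubated 30 min with compound, then given a substrate mix of 0.016 mM NADPH and 2 mM alpha-KG for 80 min at room temperature; remaining NADPH was read by diaphorase/resazurin fluorescence.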
Nrf2 inh: Nrf2 pathway inhibition | A549 ARE-Fluc reporter, luciferase luminescence, 18-24 h | 360,000 tested, 2.1% active | Potency, µM (series often up to 46 µM), for the others: top-dose activity change, negative = inhibition, hits mostly inhibitors | AID 504444; further: potency means the concentration at half of the fitted maximal effect; on the % scale 0 is the no-effect control and ±100 the full control effect; nearly all actives have a fitted effect of over 60% in size
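Cells were seeded and rested 2 h, then exposed to compounds for 18-24 h. CellTiter-Fluor was read first as a viability measure. BugLite was added 15 min before the final luminescent read of ARE-luciferase activity in A549 cells.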
* hit, by the source's call; ? = inconclusive; . = no result shown; [ ] = another dose, or the depositor's remark. Unless noted, the call rests on the fitted dose curve; in most records, active means well fitted curve in the direction sought with a large enough effect; inconclusive means small, poorly fitted or top-dose-only effect, or another doubt; inactive means no such curve, though single readings can be large; an effect the other way counts as inactive or inconclusive.

SMILES	Anesthetic bind	Nrf2 activator	A549 viability	Giardia kill	IDH1 R132H inh	Nrf2 inh
C=CCNS(=O)(=O)c1nc(C)c(Cl)c(C)c1C#N	0%	11µM*	-8%	6	7%	-7%
O=C(CCc1ccccc1)NC(NC(=S)Nc1ccc(Cl)cc1)C(Cl)(Cl)Cl (configuration not stated)	-3%	5%	?	-1	2%	15µM*
Cc1ccccc1-n1c(SCC(=O)Nc2ccccc2Cl)nc2n[nH]c(C)c2c1=N	-18%	0%	-10%	-1	?	?
CN(Cc1cnn(-c2ccccc2)c1)C(=O)c1cccc(S(=O)(=O)Nc2ccccc2F)c1	.	-1%	.	.	-13%	.
Cc1nonc1OC(C)CNc1ccc([N+](=O)[O-])cc1 (configuration not stated)	32µM*	0%	-2%	-12	0%	-7%
N#C/C(=C\c1cn(-c2ccccc2)nc1-c1cccnc1)c1nnc2n1CCCCC2	-18%	0%	?	34	5%	21µM*
C=C1C2(C(=O)Nc3nccs3)CCC(C2)C1(C)C (configuration not stated)	7.9µM*	0%	0%	7	17%	-14%
CCOc1cccc(C(=O)Nc2ccc(-c3nc4cc(C)cc(C)c4o3)cc2)c1	-7%	3%	10%	.	-10%	?
O=C(/C=C/c1ccc(/C=C/C(=O)Nc2ccc(C3=NCCN3)cc2)cc1)Nc1ccc(C2=NCCN2)cc1	44%	.	.	.	.	.
COc1ccc([N+](=O)[O-])cc1NC(=O)C(C)c1ccccc1 (configuration not stated)	?	11%	13%	-18	-4%	-13%
CC(=O)Nc1ccc(NC(=O)C2CCC(N3C(=O)C4C5C=CC(C6CC56)C4C3=O)CC2)cc1 (configuration not stated)	4%	0%	-17%	-19	-6%	26µM*
Cc1ccc(-c2cc(C(F)(F)F)n3nc(C(=O)Nc4sc5c(c4C#N)CCC(C)C5)cc3n2)cc1 (configuration not stated)	-4%	-1%	12%	.	2%	1%
COc1ccc(CCN2C(=O)CN(C3CCCCCC3)C(=O)C2c2ccc(OC(C)C)c(OC)c2)cc1OC (configuration not stated)	-7%	0%	-1%	.	-16%	.
COc1ccc2[nH]c3c(c2c1)CCN1C(=O)C(CC(=O)NCCN2CCOCC2)C[C@H](C(=O)N2CCCCC2)[C@@]31CCc1ccccc1 (some centres not stated)	.	0%	-3%	10	-9%	-2%
O=C(CCN1CCc2ccccc2C1)c1ccc2c(c1)OCCO2	?	-2%	.	1	0%	12%
CN(C)S(=O)(=O)c1ccc(S(=O)(=O)N2CCCC(C(=O)NC3CC3)C2)cc1 (configuration not stated)	7%	0%	-7%	2	0%	21µM*
Cc1csc2nc(-c3cccc(NC(=O)c4ccc(S(N)(=O)=O)cc4)c3)cn12	-6%	4%	2%	.	1%	.
N#Cc1ccc(NC(=O)Nc2ccc(Cl)cc2)cc1	3%	2%	?	9	2%	18µM*
Cc1cc(NC(=O)c2ccc3c(c2)OCCO3)cc(-c2nc3ccccc3o2)c1O	16%	-1%	-8%	.	-8%	?
CS(=O)(=O)c1nc(-c2ccccc2)cc(C(F)(F)F)n1	0%	?	?	-11	1%	23µM*
O=C(Nc1ccccc1F)c1ccc(Cn2nc(N3CCN(c4ccccc4)CC3)ccc2=O)o1	-12%	-1%	-20%	.	-14%	21µM*
CN1CCN(C(=O)CCN2C(=O)/C(=C\c3ccccc3F)SC2=S)CC1	-16%	17%	23µM*	11	-4%	?
CC1CCN(S(=O)(=O)c2ccc(NC(=O)c3cccs3)cc2)CC1	?	5%	-12%	9	3%	?
O=C(CNC(=O)C1CCCCC1)OCC(=O)c1ccc2c(c1)CCC2	.	.	-4%	6	.	12%
COc1ccc(C2c3c(-c4ccccc4O)n[nH]c3C(=O)N2Cc2ccco2)cc1OC (configuration not stated)	2%	3%	4%	-7	-25%	2%
CC1C(=O)N2CCCc3cc(S(=O)(=O)NCCc4ccccc4)cc1c32 (configuration not stated)	-20%	0%	-2%	0	-9%	16µM*
